In PubChem BioAssay (NCI) one finds growth data, which are given here for 13 compounds.

Experiment in all cases: NCI-60 one-dose screen, 48 h (100 = growth as untreated, 0 = no growth, -100 = all killed)
What all share (conditions): 10 µM unless noted

In assay [1] the test system is SK-MEL-2 melanoma.
The subject of assay [2] is EKVX NSCLC.
The test system of assay [3] is SN12C renal.
The test system of assay [4] is UO-31 renal.
The test system of assay [5] is TK-10 renal.
Assay [6] has as its system ACHN renal.
Assay [7] concerns CAKI-1 renal.
Assay [8] concerns A498 renal.
The test system of assay [9] is CCRF-CEM leukemia.
The subject of assay [10] is MOLT-4 leukemia.

The panel holds about 83,000 compounds, 20% with a hit somewhere; the sample as a whole holds those more often.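 Single-dose data. Exposure time 48 hours. Values below 10 considered active.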 Unmarked numbers belong to inactive results. Activity calls are given as the source filed them.

For `CC1(C)CC[C@]23CC[C@]4(C)[C@H](CC[C@@H]5[C@@]6(C)C/C(=C/O)C(=O)C(C)(C)[C@@H]6CC[C@]54C)[C@H]2[C@H]1OC3`, the growth was 108% in [1]; 98.4% in assay [2]; 99.2% in [3]; 85% in assay [4]; 113% in [5]; 110% in [6]. Also, the growth in [7] is 91.1%; in assay [8] it was 105%; in assay [9] it was 99.5%; in assay [10], 97.7%.
With `COc1cc(/C=C/C(=O)c2cccc(-n3cc(-c4ccc(Cl)cc4)[nH]c3=O)c2)ccc1O`, the growth in [1] was 58.5%; in assay [2], 68.7%; in assay [3], 46.4%; in assay [4], 31.2%; in assay [5], 104%; in assay [6], 60.4%. Moreover, the growth was 37.2% in [7], 106% in assay [8], 19.5% in [9] and 24.2% in assay [10].
Regarding `O=C(/C=C/c1ccccc1)N(C1CCCCC1)C1CCCCC1`, the growth is 82.9% in assay [1]; 85.1% in assay [2]; 97.3% in [3]; 97% in assay [4]; 112% in assay [5]; 86% in assay [6]. Besides, the growth in assay [7] is 66.8%; in assay [8], 93.4%; in [9], 79.6%; in assay [10], 92.1%.
Consider `O=C(O)c1cn(C2CC2)c2cc(N3CCN(C(=O)N4CCOCC4)CC3)c(F)cc2c1=O`, for which the growth in [1] was 103%; in assay [2], 101%; in assay [3] it was 101%; in assay [4], 79.6%; in assay [5], 93.2%; in assay [6], 100%. The growth in assay [7] was 96.5%; in assay [8], 117%; in [9], 108%; in assay [10] it was 117%.
For the compound `CN(C)c1ccc(C(=S)c2ccc(N(C)C)cc2)cc1`, the growth is 58.5% in [1]; 98.2% in assay [2]; 75.6% in assay [3]; 59% in assay [4]; 82.7% in [5]; 93.4% in assay [6]. For the same compound, the growth in assay [7] was 87.1%; in assay [8] it was 62.6%; in [9], 77.3%; in [10], 75.5%.
For the compound `COc1ccc(Nc2ncc(C#N)c(NCCCNC(=O)C3CCC3)n2)cc1`, the growth is 80.6% in assay [1]; 87.3% in [2]; 35.3% in assay [3]; 11.1% in [4]; 41.4% in assay [5]; 48.1% in assay [6]. Besides, the growth is 26.3% in assay [7], 52.8% in assay [8], 45.5% in assay [9] and 34.7% in assay [10].
Take `O=C(Cn1nc(-c2cccc3ccccc23)ccc1=O)NCc1cccc(Cl)c1`: the growth is 59.2% [50 µM] in assay [1]; 21% [50 µM] in assay [2]; 46.4% [50 µM] in assay [3]; 15.3% [50 µM] in assay [4]; 40.7% [50 µM] in assay [5]; 28.9% [50 µM] in [6]. Besides, the growth in assay [7] was 40.2% [50 µM]; in [8], 26.8% [50 µM]; in [9] it was 43.9% [50 µM]; in assay [10], 20.5% [50 µM].
For the compound `CNCCCNc1nc2ccccc2c2c(=O)c3cc(Cl)ccc3sc12`, the growth in [1] is 95.3%; in assay [2], 76.7%; in [3] it was 24.9%; in [4], 7.83% (active); in assay [5], 68.9%; in assay [6], 13.3%. Further, the growth in assay [7] was 43.8%; in [8], 76.2%; in assay [9] it was 12.3%; in [10], -42% (active).
As for `CCCCn1c(NC(C)=O)c(S(=O)(=O)c2ccccc2)c2nc3ccccc3nc21`, the growth was 121% in assay [1]; 95.5% in assay [2]; 103% in [3]; 92% in [4]; 99.7% in assay [5]; 106% in assay [6]. Moreover, the growth is 104% in assay [7], 87.3% in assay [8], 77.7% in assay [9] and 82.5% in assay [10].
`CN(C)c1ccc(/C=C2\C=C(c3nc4ccccc4s3)OC2=O)cc1`: the growth in assay [1] was 107%; in [2], 94%; in assay [3], 97.1%; in assay [4], 73.4%; in assay [5], 118%; in assay [6], 92.2%. The growth was 76% in assay [7], 112% in assay [8], 99% in [9] and 94.8% in assay [10].
Consider `O=C1c2cccnc2C(=O)c2c1c(C(=O)OCCc1ccccn1)c1ccccn21`, for which the growth in assay [1] was -35.4% (active); in [2], 25.4%; in assay [3] it was -33.4% (active); in assay [4], -48.7% (active); in assay [5] it was -43.9% (active); in [6] it was -48.5% (active). Moreover, the growth in assay [7] was 8.74% (active); in [8], -57% (active); in [9] it was -14.1% (active); in assay [10] it was -0.142% (active).
With `Cc1ccc(C)c2c1sc1nc(N3CCOCC3)c(C#N)c(=O)n12`, the growth in assay [1] was 110%; in assay [2], 80.2%; in assay [3] it was 104%; in assay [4] it was 74.9%; in [5], 154%; in [6], 105%. The growth in [7] was 105%; in assay [8] it was 75.7%; in [9], 83.1%; in assay [10], 110%.
Consider `Fc1ccc(/C=C/[C@@H]2C[C@@H](F)CCO2)cc1`, for which the growth is 110% in assay [1]; 97.3% in assay [2]; 100% in assay [3]; 87% in assay [4]; 94.2% in [5]; 101% in assay [6]. In addition, the growth is 86.8% in [7], 109% in assay [8], 86.8% in assay [9] and 70.1% in assay [10].
